Assay results from PubChem BioAssay AID1159580 (chemical genetic matrix, 2015).
Several values for one entry are separate records, joined by “and”; a condition that tells them apart may be missing. Equal entries are not always repeated. About 2,000 (36%) of roughly 5,500 compounds were called active. Roughly 18% stayed inconclusive and do not appear here. Cut-off read from the data, not from the text of the source: active = normalized growth mostly below about 0.91 (no sharp cut-off); inconclusive = no clear call, values can overlap the other calls; inactive = mostly above about 0.92. The list shows a part of the results.

Test: chemical genetic growth profiling, strain panel (AID 1159580);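 note: tested at 20 µM; growth read once vehicle control cultures reached saturation at 30 °C; 1 = growth at the plate median or of vehicle wells; lower values mean less growth of the strain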
Details: S. cerevisiae deletion strains, growth OD

Measured: normalized growth

CC(=O)O[C@H]1CC[C@@]2(C)C(C[C@@H](OC(C)=O)[C@@]3(C)C4=CC(=O)O[C@@H](c5ccoc5)[C@]4(C)CCC23)C1(C)C (stereo partly drawn)
inactive: locus YAL021C, strain ccr4, hits give low values 1 | locus YAL026C, strain drs2, hits give low values 1.01 | locus YAL030W, strain snc1, hits give low values 0.999 | locus YBL061C, strain skt5, hits give low values 0.997 | locus YBR009C, strain hhf1, hits give low values 1.02 | locus YBR021W, strain FUR4, hits give low values 0.981 | locus YBR023C, strain chs3, hits give low values 0.996 | locus YBR171W, strain sec66, hits give low values 1 | locus YBR229C, strain ROT2, hits give low values 1.01 | locus YBR231C, strain swc5, hits give low values 1.01 | locus YBR279W, strain paf1, hits give low values 1 | locus YCL011C, strain gbp2, hits give low values 1.01 | locus YCL016C, strain dcc1, hits give low values 1.01 | locus YCL029C, strain bik1, hits give low values 0.989 | locus YCL061C, strain MRC1, hits give low values 0.994 | locus YCL069W, strain vba3, hits give low values 1.02 | locus YCR088W, strain abp1, hits give low values 1 | locus YDL005C, strain med2, hits give low values 1 | locus YDL035C, strain GPR1, hits give low values 1.02 | locus YDL040C, strain nat1, hits give low values 1 | locus YDL074C, strain BRE1, hits give low values 1 | locus YDL101C, strain DUN1, hits give low values 0.999 | locus YDL134C, strain PPH21, hits give low values 1 | locus YDL185W, strain tfp1, hits give low values 1 | locus YDL192W, strain arf1, hits give low values 0.988 | locus YDR001C, strain nth1, hits give low values 1 | locus YDR069C, strain doa4, hits give low values 1.02 | locus YDR101C, strain arx1, hits give low values 1.01 | locus YDR137W, strain rgp1, hits give low values 0.96 | locus YDR150W, strain NUM1, hits give low values 1.01 | locus YDR159W, strain sac3, hits give low values 1 | locus YDR162C, strain NBP2, hits give low values 0.992 | locus YDR195W, strain ref2 1.02 | locus YDR297W, strain sur2, hits give low values 1.02 | locus YDR318W, strain mcm21, hits give low values 0.998 | locus YDR334W, strain swr1, hits give low values 1.01 | locus YDR335W, strain msn5, hits give low values 0.997 | locus YDR388W, hits give low values 1 | locus YDR392W, strain spt3, hits give low values 0.974 | locus YDR502C, strain sam2, hits give low values 0.992 | locus YEL003W, strain gim4, hits give low values 1 | locus YEL037C, strain rad23, hits give low values 1 | locus YEL061C, strain CIN8 (second series), hits give low values 1.01 | locus YEL061C, strain CIN8, hits give low values 1.01 | locus YER015W, strain faa2, hits give low values 0.991 | locus YER016W, strain bim1, hits give low values 0.997 | locus YER110C, hits give low values 0.992 | locus YER111C, strain swi4, hits give low values 1.01 | locus YER155C, strain BEM2 (second series), hits give low values 0.992 | locus YER155C, strain BEM2, hits give low values 1.01 | locus YER167W, strain BCK2, hits give low values 1.01 | locus YFR010W, strain ubp6, hits give low values 1 | locus YGL078C, strain dbp3, hits give low values 0.992 | locus YGL086W, strain mad1, hits give low values 1.01 | locus YGL167C, strain pmr1, hits give low values 1.01 | locus YGL173C, strain kem1, hits give low values 1.01 | locus YGL227W, strain vid30, hits give low values 0.997 | locus YGL240W, strain doc1, hits give low values 1.02 | locus YGL248W, strain PDE1, hits give low values 1 | locus YGL253W, strain hxk2, hits give low values 1 | locus YGR078C, strain PAC10, hits give low values 0.988 | locus YGR135W, strain pre9, hits give low values 0.975 | locus YGR229C, strain SMI1, hits give low values 1 | locus YGR252W, strain gcn5, hits give low values 0.929 | locus YHR013C, strain ard1, hits give low values 0.978 | locus YHR027C, strain rpn1, hits give low values 1.01 | locus YHR030C, strain SLT2, hits give low values 0.955 | locus YHR079C, strain IRE1 (second series), hits give low values 0.993 | locus YHR079C, strain IRE1, hits give low values 0.98 | locus YHR094C, strain hxt1, hits give low values 0.998 | locus YHR129C, strain ARP1, hits give low values 1.01 | locus YHR142W, strain chs7, hits give low values 1 | locus YHR200W, strain rpn10, hits give low values 0.994 | locus YIL066C, strain RNR3, hits give low values 1.02 | locus YIL073C, strain SPO22, hits give low values 1.02 | locus YIL125W, strain kgd1, hits give low values 1.01 | locus YIR030C, strain dcg1, hits give low values 0.991 | locus YJL092W, strain hpr5, hits give low values 0.996 | locus YJL095W, strain BCK1 (second series), hits give low values 0.99 | locus YJL095W, strain BCK1, hits give low values 0.985 and 0.949 | locus YJL115W, strain asf1, hits give low values 0.993 | locus YJL129C, strain trk1, hits give low values 0.99 | locus YJL134W, strain LCB3, hits give low values 1.01 | locus YJL154C, strain vps35, hits give low values 0.994 | locus YJL164C, strain tpk1, hits give low values 1.01 | locus YJL166W, strain qcr8, hits give low values 1.02 | locus YJL168C, strain set2, hits give low values 0.986 | locus YJL187C, strain SWE1 (second series), hits give low values 0.997 | locus YJL187C, strain SWE1, hits give low values 1.01 | locus YJR066W, strain TOR1, hits give low values 0.9 | locus YJR075W, strain HOC1, hits give low values 1.01 | locus YKL068W, hits give low values 0.984 | locus YKL085W, strain MDH1 (second series), hits give low values 1.02 | locus YKL085W, strain MDH1, hits give low values 1.02 | locus YKL160W, strain elf1, hits give low values 1 | locus YKL190W, strain CNB1, hits give low values 1 | locus YKR001C, strain vps1, hits give low values 0.983 | locus YKR026C, strain gcn3, hits give low values 1.01 | locus YKR091W, strain srl3, hits give low values 1 | locus YLL001W, strain dnm1, hits give low values 1.01 | locus YLL026W, hits give low values 0.995 | locus YLL041C, strain sdh2, hits give low values 0.987 | locus YLR027C, strain aat2, hits give low values 1 | locus YLR039C, strain RIC1, hits give low values 0.985 | locus YLR058C, strain SHM2, hits give low values 1.01 | locus YLR102C, strain apc9, hits give low values 0.997 | locus YLR113W, strain HOG1, hits give low values 0.966 | locus YLR221C, strain rsa3, hits give low values 1.02 | locus YLR258W, strain gsy2, hits give low values 0.995 | locus YLR262C, strain YPT6 (second series), hits give low values 0.979 | locus YLR262C, strain YPT6, hits give low values 1.02 | locus YLR268W, strain sec22, hits give low values 1.01 | locus YLR320W, strain mms22, hits give low values 0.999 | locus YLR342W, strain FKS1, hits give low values 1 | locus YLR357W, strain rsc2, hits give low values 1.01 | locus YLR370C, strain arc18, hits give low values 1.02 | locus YLR371W, strain rom2, hits give low values 1 | locus YLR384C, strain iki3, hits give low values 0.987 | locus YLR418C, strain cdc73, hits give low values 0.954 | locus YML016C, strain PPZ1, hits give low values 1.01 | locus YML032C, strain rad52, hits give low values 0.985 | locus YML120C, strain ndi1, hits give low values 1.02 | locus YML124C, strain tub3, hits give low values 0.987 | locus YMR058W, strain fet3, hits give low values 1 | locus YMR078C, strain ctf18, hits give low values 0.981 | locus YMR125W, strain sto1, hits give low values 0.99 | locus YMR129W, hits give low values 1 | locus YMR205C, strain PFK2, hits give low values 1.01 | locus YMR223W, strain ubp8, hits give low values 0.983 | locus YMR231W, strain pep5, hits give low values 0.991 | locus YMR263W, strain SAP30, hits give low values 1.01 | locus YMR307W, strain GAS1, hits give low values 1.03 | locus YNL067W, strain RPL9B, hits give low values 0.997 | locus YNL071W, strain lat1, hits give low values 1.01 | locus YNL153C, strain GIM3, hits give low values 0.999 | locus YNL183C, strain NPR1, hits give low values 0.935 | locus YNL209W, strain ssb2, hits give low values 1.02 | locus YNL233W, strain BNI4, hits give low values 1.02 | locus YNL248C, strain rpa49, hits give low values 1.01 | locus YNL250W, strain rad50, hits give low values 0.995 | locus YNL271C, strain bni1, hits give low values 1 | locus YNL298W, strain CLA4, hits give low values 1.01 | locus YNL307C, strain MCK1, hits give low values 0.995 | locus YNL322C, strain KRE1 (second series), hits give low values 0.987 | locus YNL322C, strain KRE1, hits give low values 1.01 | locus YNR049C, strain mso1, hits give low values 1.01 | locus YNR052C, strain pop2, hits give low values 0.987 | locus YOL006C, strain TOP1, hits give low values 0.965 | locus YOL012C, strain htz1 1.15 | locus YOL147C, strain pex11, hits give low values 1 | locus YOR001W, strain rrp6, hits give low values 1.01 | locus YOR061W, strain CKA2, hits give low values 1.01 | locus YOR069W, strain VPS5, hits give low values 1 | locus YOR070C, strain gyp1, hits give low values 1.01 | locus YOR080W, strain dia2, hits give low values 1 | locus YOR083W, strain WHI5, hits give low values 1 | locus YOR106W, strain vam3, hits give low values 1.03 | locus YOR136W, strain idh2, hits give low values 0.992 | locus YOR144C, strain elg1, hits give low values 0.995 | locus YOR184W, strain ser1, hits give low values 1.01 | locus YOR231W, strain MKK1, hits give low values 0.957 | locus YOR265W, strain rbl2, hits give low values 1.02 | locus YOR270C, strain vph1, hits give low values 0.886 | locus YOR290C, strain snf2, hits give low values 0.998 | locus YOR316C, strain cot1, hits give low values 0.997 | locus YPL051W, strain arl3, hits give low values 0.997 | locus YPL055C, strain LGE1, hits give low values 1.03 | locus YPL078C, strain atp4, hits give low values 1.01 | locus YPL106C, strain sse1, hits give low values 1.02 | locus YPL240C, strain hsp82, hits give low values 0.998 | locus YPL241C, strain CIN2, hits give low values 1 | locus YPL256C, strain CLN2, hits give low values 0.96 | locus YPR119W, strain clb2, hits give low values 0.992 | locus YPR141C, strain kar3, hits give low values 0.99 | locus YPR163C, strain tif3, hits give low values 0.989 | locus YPR167C, strain met16, hits give low values 0.985 | strain wtn01, hits give low values 0.993
active: locus YKL009W, strain mrt4, hits give low values 1.21 [resistant]
